# From PubChem BioAssay AID2810 (NMMLSC, 2010)
# Among all 1,200 compounds or so, about 65 (5%) were called active.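 Rule for the calls: active = at either tested dose, response and 90th-percentile vesicle-stain brightness of CD8 cells under set limits and under 9% cells vesicle-bound; inactive = the rest.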 Many of the other results were omitted from the sample, so actives are more common in it than they were.
# Assay: modulators of CD8 T cell-vesicle binding, confirmation, cherry-picked primary hits, two concentrations (AID 2810);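 note: lower values mean blocking of vesicle binding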;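 for percent response (vesicle binding): ratio of mean FL2 vesicle stain of CD8+ cells to that row's control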
# Conditions: 2C CD8+ T cell-vesicle binding, flow cytometry; for double positive events: CD8+/vesicle+ events
# [1] = at 15.4 µM, stronger effect = lower value
SMILES,double positive events (at 7.7 µM),double positive events [1],percent response (vesicle binding) [1],"percent response (vesicle binding) (response, at 7.7 µM)"
CCOC(=O)C1CCN(C(=O)CN2C(=O)c3ccccc3S2(=O)=O)CC1,13%,23%,203% (inactive),166%
CC(NS(=O)(=O)c1ccc(Cl)c(Cl)c1)C(=O)OCC(=O)N1CCCCCC1 (stereo unspecified),27.5%,12.9%,182% (inactive),284%
CCOc1ccc(-c2nc(N)ncc2-c2ccccc2)c(O)c1,4.3%,34.2%,276% (active),51.6%
COC(=O)c1ccc(OC(=O)CS(=O)c2ccccc2[N+](=O)[O-])cc1 (stereo unspecified),15%,3.4%,143% (inactive),395%
Cc1c(C(=O)NCCSCc2c(F)cccc2Cl)cnn1-c1ccc(Cl)cc1,19.9%,1.6%,26.4% (active),229%
COCCNC(=O)c1c[nH]c2ccc(OC)cc2c1=O,18.7%,13.1%,154% (inactive),563%
O=C(CN1C(=O)COc2ccc(S(=O)(=O)N3CCCC3)cc21)NC1CC1,21.1%,16.7%,459% (inactive),268%
CC(C)[C@H]1C(=O)Nc2ccccc2N1C(=O)N[C@@H](Cc1ccccc1)C(=O)N[C@@H](Cc1ccccc1)C(=O)O,36.3%,8.9%,55.5% (active),394%
COc1cc(C(C)=O)ccc1O,24%,6.3%,114% (inactive),362%
O=C(CC1=NCCNC(c2ccccc2)C1)c1ccccc1O (stereo unspecified),6.2%,1.7%,65.1% (inactive),316%
CC(=O)c1ccc(OCc2cc(C(=O)N3CCCCC3c3cccnc3)no2)cc1 (stereo unspecified),18.2%,21.2%,171% (inactive),229%
CCC1(C)NC(=O)N(CC(=O)N2N=C(c3ccccc3)CC2c2ccc(OC)cc2)C1=O (stereo unspecified),9.6%,30.9%,413% (inactive),134%
CCCN(Cc1ccc(N(C)C)cc1)CC1CC1,16.6%,22.1%,413% (inactive),436%
NC(=O)C1CCN(c2nc(-c3cc4ccccc4o3)cs2)CC1,28.4%,8%,128% (inactive),459%
COc1ccc(CNC(=O)c2cccnc2SC)cc1OC,9.3%,2%,29.8% (active),180%
O=C(CN1C(=O)C2CCCN2C(=O)c2ccccc21)Nc1ccccc1-n1cccc1 (stereo unspecified),5.8%,12.2%,354% (inactive),425%
COc1ccccc1NS(=O)(=O)c1cc(NC(=O)CNC(=O)c2cc(C)cc(C)c2)ccc1C,21%,0.9%,39.6% (active),218%
O=c1[nH]c(CN(CCc2ccccc2)S(=O)(=O)c2ccc(Cl)cc2)nc2ccccc12,9.5%,16.7%,208% (inactive),239%
Nc1nc(SCCO)[nH]c(=O)c1NC(=O)c1ccc(Br)o1,11.9%,25.8%,393% (inactive),383%
CCCCN(C(=O)COC(=O)c1ccc(C=O)cc1)c1c(N)n(CCC)c(=O)[nH]c1=O,9.2%,13.1%,406% (inactive),335%
CCOC(=O)c1cnc2nc(C)nn2c1N,10.5%,10.6%,70.8% (inactive),113%
COc1ccc(C(=O)N2CCN(c3ccc(NC(=O)Cc4ccccc4)cc3)CC2)cc1,25.4%,23.5%,291% (inactive),635%

SMILES,double positive events (at 7.7 µM),double positive events [1],percent response (vesicle binding) [1],"percent response (vesicle binding) (response, at 7.7 µM)"
O=C(Nc1nc(-c2ccccc2)cs1)c1ccc(N2CCOCC2)c([N+](=O)[O-])c1,8.4%,25.6%,552% (inactive),78.4%
O=C(O)CCc1ccc(S(=O)(=O)N2CCOCC2)cc1,20.5%,28.7%,274% (inactive),233%
CCCCn1nc(C(=O)N2CCN(S(=O)(=O)c3ccccc3)CC2)c2ccccc2c1=O,16.5%,2.2%,57.2% (inactive),484%
CCOC(=O)c1ccc(S(=O)(=O)N2CCN(C3CCCC3)CC2)cc1,11.3%,23.3%,294% (inactive),107%
COc1ccc(OC)c(NC(=O)c2ccccc2SC)c1,56.3%,35.3%,242% (inactive),–
C=CCN1C(=O)c2ccc(C(=O)N3CCN(S(=O)(=O)c4cccc(Cl)c4)CC3)cc2C1=O,12.4%,26.8%,118% (inactive),125%
CC(=O)c1ccc(Nc2cc(C)nc3nc(C)nn23)cc1,10.4%,19.9%,90.9% (inactive),189%
COc1cc(CNCCc2ccc(S(N)(=O)=O)cc2)ccc1OCC(=O)N1CCCCC1,11.5%,19.2%,229% (inactive),370%
Cc1ccc(S(=O)(=O)N(C)CC(=O)Nc2nc3ccccc3s2)cc1,30.7%,26.8%,351% (inactive),371%
O=C(Nc1ccccc1)N1CCc2c([nH]c3ccccc23)C1C(F)(F)F (stereo unspecified),14%,38.4%,145% (inactive),187%
CCOC(=O)C(c1ccccc1)N1CCN(c2ccc(OC)cc2)CC1 (stereo unspecified),13.2%,29.9%,388% (inactive),255%
O=C(N/N=C/c1cccc(OCc2ccccc2)c1)c1ccc(Br)cc1,9.6%,0.9%,36% (active),128%
Cc1ccccc1CS(=O)(=O)CCC(=O)N1CCN(c2ccc(N3CCOCC3)nn2)CC1,9%,3.1%,18.4% (active),160%
COc1ccc(OC)c(C(c2nnnn2CCC(C)C)N2CCN(C(=O)c3ccco3)CC2)c1 (stereo unspecified),33.6%,30.5%,242% (inactive),208%
Cc1ccc2nc(-c3cccnc3)c(NC3CCCC3)n2c1,16.9%,33.3%,211% (inactive),276%
COc1ccc(C2=Nc3cc(C)ccc3OC2)cc1,12.1%,2%,53.5% (active),546%
Cc1ccsc1C(=O)OCC(=O)N1CCN(c2ccccc2)CC1,17.9%,27%,263% (inactive),143%
O=C(c1ccccc1Cl)N1CCCC(c2nc3c(nnn3Cc3ccccc3)c(=O)[nH]2)C1 (stereo unspecified),9.2%,17.6%,132% (inactive),181%
O=C(Nn1cnc2ccccc2c1=O)C1CCCCC1,29.6%,14.2%,212% (inactive),255%
COc1ccccc1NS(=O)(=O)c1ccc(C)c(NC(=O)c2ccc(S(=O)(=O)N3CCCCCC3)cc2)c1,11.9%,35.5%,332% (inactive),182%
CCOC(=O)C1CCCN(c2cc(=O)n(-c3ccccc3Cl)c(=O)[nH]2)C1 (stereo unspecified),10.2%,2.3%,18.2% (active),131%
